Experimental data taken from the supplement of paper PMC9135407.
Values joined by “and” are separate entries in the source; they are usually repeats but may differ in a detail not shown here. Equal entries are not always repeated. The campaign covered roughly 5,800 compounds. About 620 (11%) showed activity. Only a selection was taken, and actives are over-represented in it overall. Unmarked numbers belong to inactive results.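 Rule for the calls: active = score above a cut-off or among the top three wells of a plate; in these data no inactive exceeds 0.85.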

System: primary human hepatic stellate cells (donor 1)
Assay: scaled lipid accumulation score (0 = DMSO-like, 1 = nortriptyline-like); higher = stronger HSC inactivation (lipid re-accumulation), active = hit call of the paper
Conditions: 48 h
Experimental: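 Primary lipid accumulation screen in primary human hepatic stellate cell myofibroblasts (donor 1, passage 8) in 384-well plates. 100 nL of library compound was pin-transferred into 30 µL medium in duplicate, and cells were treated for 48 h. The 'Scaled' score combines distance from plate baseline, toxicity and reproducibility penalties, and is normalised to nortriptyline (positive) and DMSO (negative) controls on each plate. A hit is defined as scaled >0.85 or among the top 3 wells per plate.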

[1] = library stock concentration: 10 mM
[2] = library stock concentration: 3.33 mM
[3] = library stock concentration: 1 mM
[4] = library stock concentration: 80 uM
[5] = library stock concentration: 400 uM
[6] = library stock concentration: 2 mM

## COc1ccc(-c2oc3c(CC=C(C)C)c(O[C@@H]4O[C@H](CO)[C@@H](O)[C@H](O)[C@H]4O)cc(O)c3c(=O)c2O[C@@H]2O[C@@H](C)[C@H](O)[C@@H](O)[C@H]2O)cc1
[1]
  scaled lipid accumulation score: ≤ 0

## COc1ccc(-c2oc3c(CC=C(C)C)c(O[C@@H]4O[C@H](CO)[C@@H](O)[C@H](O)[C@H]4O)cc(O)c3c(=O)c2O[C@@H]2O[C@@H](C)[C@H](O)[C@@H](O)[C@H]2O)cc1 [Icariin]
[2]
  scaled lipid accumulation score: 0.048
[1]
  scaled lipid accumulation score: ≤ 0

## CCCCC[C@H](O)/C=C/[C@H]1[C@H](O)CC(=O)[C@@H]1C/C=C\CCCC(=O)OCC(O)CO (some centres not stated) [Prostaglandin E2-1-glyceryl ester]
[3]
  scaled lipid accumulation score: ≤ 0

## CCCCC[C@H](O)/C=C/[C@@H]1[C@@H](C/C=C\CCCC(=O)NCC)[C@@H](O)C[C@H]1O [Prostaglandin F2.alpha. ethyl amide]
[3]
  scaled lipid accumulation score: ≤ 0

## CCCCCCCCCCCCCCOc1ccc(C(=O)O)o1
[3]
  scaled lipid accumulation score: 0.036

## COc1ccc(-c2cnc3c(-c4ccsc4)cnn3c2)cc1 [VEGF Receptor 2 Kinase Inhibitor IV]
[2]
  scaled lipid accumulation score: ≤ 0

## Cc1ccc(S(=O)(=O)C=CC#N)cc1
[2]
  scaled lipid accumulation score: 0.718
[1]
  scaled lipid accumulation score: 0.445

## CC(C)(C)c1ccc(S(=O)(=O)Nc2ccc(-n3ccnc3)cc2)cc1 [Stem-Cell Factor/c-Kit Inhibitor, ISCK03]
[2]
  scaled lipid accumulation score: ≤ 0

## CC(C)(C)c1ccc(S(=O)(=O)/C=C/C#N)cc1 [listing 1 of 2 here]
[1]
  scaled lipid accumulation score: 0.172

## CC(C)(C)c1ccc(S(=O)(=O)/C=C/C#N)cc1 [listing 2 of 2 here]
[1]
  scaled lipid accumulation score: 1.12 (active)

## Cc1ccc(S(=O)(=O)/C=C/C#N)cc1 [listing 1 of 2 here]
[4]
  scaled lipid accumulation score: ≤ -0.001
[5]
  scaled lipid accumulation score: ≤ -0.001
[6]
  scaled lipid accumulation score: 0.813
[2]
  scaled lipid accumulation score: 0.807
[1]
  scaled lipid accumulation score: 0.729 and 0.437
Library stock concentration: 24.1 mM
  scaled lipid accumulation score: 0.648

## Cc1ccc(S(=O)(=O)/C=C/C#N)cc1 [listing 2 of 2 here]
[1]
  scaled lipid accumulation score: 0.931 (active)

## Cc1cc2c(C(=O)NCC(C)c3ccccc3)c(O)c(O)cc2c(O)c1-c1c(C)cc2c(C(=O)NCC(C)c3ccccc3)c(O)c(O)cc2c1O (configuration not stated) [Sabutoclax]
[2]
  scaled lipid accumulation score: 0.768
[1]
  scaled lipid accumulation score: 0.582

## COc1cc(CCc2cc(NC(=O)c3ccc(N4CC(C)NC(C)C4)cc3)n[nH]2)cc(OC)c1 (configuration not stated)
[4]
  scaled lipid accumulation score: ≤ -0.016
[5]
  scaled lipid accumulation score: ≤ -0.016
[6]
  scaled lipid accumulation score: 0.369
[2]
  scaled lipid accumulation score: 0.476
[1]
  scaled lipid accumulation score: 0.5

## CC(Cc1ccccc1)Nc1ncnc2c1ncn2C1OC(CO)C(O)C1O (stereo not drawn) [R(-)-N6-(2-Phenylisopropyl)adenosine]
[1]
  scaled lipid accumulation score: ≤ -0.055

## N#Cc1c(O)c2c(-c3ccc(-c4ccccc4O)cc3)csc2[nH]c1=O
[2]
  scaled lipid accumulation score: 0.004
[1]
  scaled lipid accumulation score: ≤ 0 and 0.001

## CC1(C)S[C@@H]2[C@H](NC(=O)COc3ccccc3)C(=O)N2[C@H]1C(=O)O [Penicillin v potassium]
Library stock concentration: 5.1 mM
  scaled lipid accumulation score: 0.003
[1]
  scaled lipid accumulation score: ≤ 0

## CC1(C)S[C@@H]2[C@H](NC(=O)COc3ccccc3)C(=O)N2[C@H]1C(=O)O [Penicillin V]
[1]
  scaled lipid accumulation score: ≤ 0
